From PubChem BioAssay AID1159580 (chemical genetic matrix, 2015)
Out of some 5,500 compounds screened, about 2,000 (36%) were called active. Not shown: some 18% with an inconclusive outcome. No stated cut-off is given here; in the data, active means normalized growth mostly below about 0.91 (no sharp cut-off); inconclusive means no clear call, values can overlap the other calls; inactive means mostly above about 0.92. The list shows a part of the results.

Experiment: chemical genetic growth profiling, strain panel (AID 1159580);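 further: tested at 20 µM; growth read once vehicle control cultures reached saturation at 30 °C; 1 = growth at the plate median or of vehicle wells; lower values mean less growth of the strain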
Conditions: S. cerevisiae deletion strains, growth OD
[1] = locus YAL021C, strain ccr4, active compounds read low
[2] = locus YAL026C, strain drs2, active compounds read low
[3] = locus YAL030W, strain snc1, active compounds read low
[4] = locus YBL061C, strain skt5, active compounds read low
[5] = locus YBR009C, strain hhf1, active compounds read low
[6] = locus YBR023C, strain chs3, active compounds read low
[7] = locus YBR171W, strain sec66, active compounds read low
[8] = locus YBR231C, strain swc5, active compounds read low
[9] = locus YBR279W, strain paf1, active compounds read low
[10] = locus YCL011C, strain gbp2, active compounds read low
[11] = locus YCL016C, strain dcc1, active compounds read low
[12] = locus YCL061C, strain MRC1, active compounds read low
[13] = locus YCL069W, strain vba3, active compounds read low
[14] = locus YCR088W, strain abp1, active compounds read low
[15] = locus YDL005C, strain med2, active compounds read low
[16] = locus YDL040C, strain nat1, active compounds read low
[17] = locus YDR001C, strain nth1, active compounds read low
[18] = locus YDR069C, strain doa4, active compounds read low
[19] = locus YDR137W, strain rgp1, active compounds read low
[20] = locus YDR159W, strain sac3, active compounds read low
[21] = locus YDR297W, strain sur2, active compounds read low
[22] = locus YDR334W, strain swr1, active compounds read low
[23] = locus YDR335W, strain msn5, active compounds read low
[24] = locus YDR392W, strain spt3, active compounds read low
[25] = locus YEL003W, strain gim4, active compounds read low
[26] = locus YEL037C, strain rad23, active compounds read low
[27] = locus YEL061C, strain CIN8 (second series), active compounds read low
[28] = locus YER015W, strain faa2, active compounds read low
[29] = locus YER016W, strain bim1, active compounds read low
[30] = locus YER111C, strain swi4, active compounds read low
[31] = locus YER155C, strain BEM2 (second series), active compounds read low
[32] = locus YFR010W, strain ubp6, active compounds read low
[33] = locus YGL167C, strain pmr1, active compounds read low
[34] = locus YGL173C, strain kem1, active compounds read low
[35] = locus YGL227W, strain vid30, active compounds read low
[36] = locus YGL240W, strain doc1, active compounds read low
[37] = locus YGL253W, strain hxk2, active compounds read low
[38] = locus YHR013C, strain ard1, active compounds read low
[39] = locus YHR027C, strain rpn1, active compounds read low
[40] = locus YHR030C, strain SLT2, active compounds read low
[41] = locus YHR079C, strain IRE1, active compounds read low
[42] = locus YHR142W, strain chs7, active compounds read low
[43] = locus YJL092W, strain hpr5, active compounds read low
[44] = locus YJL095W, strain BCK1 (second series), active compounds read low
[45] = locus YJL095W, strain BCK1, active compounds read low
[46] = locus YJL115W, strain asf1, active compounds read low
[47] = locus YJL129C, strain trk1, active compounds read low
[48] = locus YJL154C, strain vps35, active compounds read low
[49] = locus YJL164C, strain tpk1, active compounds read low
[50] = locus YJL166W, strain qcr8, active compounds read low
[51] = locus YJL187C, strain SWE1, active compounds read low
[52] = locus YJR066W, strain TOR1, active compounds read low
[53] = locus YKL160W, strain elf1, active compounds read low
[54] = locus YKR026C, strain gcn3, active compounds read low
[55] = locus YKR091W, strain srl3, active compounds read low
[56] = locus YLL001W, strain dnm1, active compounds read low
[57] = locus YLL026W, active compounds read low
[58] = locus YLL041C, strain sdh2, active compounds read low
[59] = locus YLR027C, strain aat2, active compounds read low
[60] = locus YLR113W, strain HOG1, active compounds read low
[61] = locus YLR221C, strain rsa3, active compounds read low
[62] = locus YLR258W, strain gsy2, active compounds read low
[63] = locus YLR262C, strain YPT6 (second series), active compounds read low
[64] = locus YLR320W, strain mms22, active compounds read low
[65] = locus YLR342W, strain FKS1, active compounds read low
[66] = locus YLR357W, strain rsc2, active compounds read low
[67] = locus YLR370C, strain arc18, active compounds read low
[68] = locus YLR384C, strain iki3, active compounds read low
[69] = locus YML120C, strain ndi1, active compounds read low
[70] = locus YMR058W, strain fet3, active compounds read low
[71] = locus YMR125W, strain sto1, active compounds read low
[72] = locus YMR129W, active compounds read low
[73] = locus YMR205C, strain PFK2, active compounds read low
[74] = locus YMR231W, strain pep5, active compounds read low
[75] = locus YNL071W, strain lat1, active compounds read low
[76] = locus YNL183C, strain NPR1, active compounds read low
[77] = locus YNL209W, strain ssb2, active compounds read low
[78] = locus YNL248C, strain rpa49, active compounds read low
[79] = locus YNL322C, strain KRE1 (second series), active compounds read low
[80] = locus YNR049C, strain mso1, active compounds read low
[81] = locus YOR001W, strain rrp6, active compounds read low
[82] = locus YOR070C, strain gyp1, active compounds read low
[83] = locus YOR080W, strain dia2, active compounds read low
[84] = locus YOR083W, strain WHI5, active compounds read low
[85] = locus YOR106W, strain vam3, active compounds read low
[86] = locus YOR231W, strain MKK1, active compounds read low
[87] = locus YOR265W, strain rbl2, active compounds read low
[88] = locus YOR270C, strain vph1, active compounds read low
[89] = locus YOR290C, strain snf2, active compounds read low
[90] = locus YPL051W, strain arl3, active compounds read low
[91] = locus YPL078C, strain atp4, active compounds read low
[92] = locus YPL106C, strain sse1, active compounds read low
[93] = locus YPL240C, strain hsp82, active compounds read low
[94] = locus YPL256C, strain CLN2, active compounds read low

Measured: normalized growth

O=C(/C=C/c1ccc(O)c(O)c1)OCCc1ccccc1
active: [2] 0.671 | [3] 0.889 | [4] 0.767 | [5] 0.781 | [6] 0.774 | [8] 0.587 | [9] 0.848 | [10] 0.751 | [11] 0.774 | [12] 0.851 | [13] 0.913 | [14] 0.841 | [18] 0.804 | [19] 0.589 | locus YDR195W, strain ref2 1.19 [resistant] | [21] 0.87 | [22] 0.641 | [23] 0.868 | [24] 0.116 | [25] 0.691 | [27] 0.693 | locus YER002W, strain NOP16, active compounds read low 0.896 | [28] 0.775 | [29] 0.868 | [30] 0.808 | [31] 0.463 | [34] 0.796 | [35] 0.287 | [37] 0.749 | locus YGR078C, strain PAC10, active compounds read low 0.881 | locus YGR229C, strain SMI1, active compounds read low 0.357 | [38] 0.683 | [39] 0.857 | [40] 0.837 | [41] 0.803 | [42] 0.592 | [43] 0.891 | [44] 0.644 | [45] 0.863 | [47] 0.522 | [49] 0.766 | [50] 0.807 | [51] 0.851 | [52] 0.742 | locus YJR075W, strain HOC1, active compounds read low 0.858 | [53] 0.724 | [54] 0.908 | [55] 0.928 | [56] 0.832 | [57] 0.896 | [58] 0.898 | [59] 0.774 | [61] 0.69 | [62] 0.844 | [63] 0.493 | [64] 0.453 | [65] 0.796 | [69] 0.686 | [70] 0.494 | [71] 0.615 | [72] 0.911 | [73] 0.66 | [74] 0.759 | [75] 0.478 | locus YNL175C, strain NOP13, active compounds read low 0.879 | [76] 0.803 | [77] 0.855 | [78] 0.769 | locus YNL322C, strain KRE1, active compounds read low 0.881 | [81] 0.8 | [82] 0.827 | locus YOR083W, strain WHI5 (second series), active compounds read low 0.751 | [84] 0.81 | [85] 0.573 | [86] 0.857 | [87] 0.881 | [88] 0.568 | [89] 0.748 | [90] 0.652 | [91] 0.855 | [93] 0.845
inactive: [1] 0.937 | locus YAL040C, strain CLN3, active compounds read low 1.08 | [7] 0.911 | [15] 0.964 | [16] 0.96 | [17] 0.933 | [20] 0.916 | locus YDR363W, strain ESC2, active compounds read low 0.98 | [26] 0.938 | [32] 0.906 | [33] 0.941 | [36] 0.927 | [46] 0.989 | [48] 0.962 | [60] 0.862 | [66] 0.88 | [67] 0.944 | [68] 0.972 | locus YNL197C, strain WHI3, active compounds read low 0.897 | locus YNL224C, strain SQS1, active compounds read low 0.937 | [79] 0.963 | [80] 0.944 | [83] 0.961 | [92] 0.882 | locus YPL241C, strain CIN2, active compounds read low 0.964 | [94] 0.854

O=C(/C=C/c1ccc(O)c(O)c1)OC(Cc1ccc(O)c(O)c1)C(=O)O (configuration not stated)
inactive: [1] 1.07 | [2] 1.03 | [3] 1.01 | [4] 1.05 | [5] 1.01 | [6] 1.04 | [7] 1.01 | [8] 0.994 | [9] 1.02 | [10] 1.02 | [11] 1.05 | [12] 1.03 | [13] 1.02 | [14] 1.02 | [15] 1.01 | [16] 1.02 | [17] 1.02 | [18] 1.03 | [19] 1.09 | [20] 0.922 | locus YDR195W, strain ref2 1.07 | [21] 1.02 | [22] 1.04 | [23] 1.03 | [24] 0.885 | [25] 0.999 | [26] 1.02 | [27] 1.02 | [28] 1.01 | [29] 1.04 | [30] 1.01 | [31] 0.997 | [32] 0.997 | [33] 1.01 | [34] 0.995 | [35] 1.02 | [36] 1.04 | [37] 1.05 | [38] 0.999 | [39] 1 | [40] 0.982 | [41] 0.989 | [42] 1.04 | [43] 1.02 | [44] 1.03 | [45] 0.999 | [46] 1.02 | [47] 1.03 | [48] 1.02 | [49] 0.99 | [50] 1.03 | [51] 1.03 | [52] 0.912 | [53] 1.04 | [54] 1.03 | [55] 1.01 | [56] 1 | [57] 1.02 | [58] 1.02 | [59] 1.04 | [60] 0.979 | [61] 0.989 | [62] 1.01 | [63] 1.05 | [64] 1 | [65] 1.02 | [66] 1.04 | [67] 1.03 | [68] 1 | [69] 0.994 | [70] 0.932 | [71] 1.02 | [72] 1.02 | [73] 1.08 | [74] 1.01 | [75] 1.01 | [76] 0.905 | [77] 1 | [78] 1.03 | [79] 1.03 | [80] 1.02 | [81] 0.965 | [82] 1.01 | [83] 1.02 | [84] 0.988 | [85] 1.05 | [86] 1 | [87] 1.01 | [88] 1.07 | [89] 1.04 | [90] 1.04 | [91] 1.06 | [92] 1.06 | [93] 1.02 | [94] 1
